Out of some 150,000 compounds screened, about 540 (0.36%) showed an effect of 50% or more. Only a selection was taken, and strong results are over-represented in it overall.

For this assay, the system named is Plasmodium falciparum. Description: Primary screen in NF54 nanoGlo assay, in single point, at 2uM, 72h; a lower Z score goes with more inhibition. To be noted: timepoint 72 hour. Format: functional, Erythrocyte.
What is called % Inhibition is the drop in the measured response relative to a control, in per cent. Turning to `Cc1ccc(S(=O)(=O)c2c(NS(=O)(=O)c3ccc(Cl)cc3)n(-c3cc(C)cc(C)c3)c3nc4ccccc4nc23)cc1`, the “% Inhibition” value is recorded as -6% and the Z score turned out to be 0.5.

On to `Fc1ccc(N2CCN(c3nn4cnnc4c4ccccc34)CC2)cc1`, for which the “% Inhibition” value was -10% and the Z score was 1.31.

With `O=C(Nc1[nH]c(=O)ncc1F)c1cccc2ccccc12`, the “% Inhibition” value amounted to 85% and the Z score is recorded as -7.83.

As for `CCOC1(c2nc(Cc3conc3C)no2)CCCC1`, the “% Inhibition” value is 6% and the Z score is given as -0.78.

Regarding `O=C(N[C@@H]1CN(Cc2ccc(CO)o2)CCC[C@H]1O)c1ccc(OCc2ccccc2)cc1`, the “% Inhibition” value is reported as 26% and the Z score turned out to be -2.94.

Consider `Cc1cccc2[nH]c(COCC(=O)NC[C@H]3CCCN(C)C3)nc12`, for which the “% Inhibition” value is 14% and the Z score is given as -1.8.

`COc1ccc(C(=O)C[n+]2nc(CNc3ccc(Br)cc3)n3c2CCCCC3)cc1`: the “% Inhibition” value is given as 78% and the Z score is -12.51.

On to `CCN(CC(=O)N1CCCNC(=O)[C@@H]1C)c1ccccc1`, for which the “% Inhibition” value is reported as -10% and the Z score was 1.27.

Consider `Cc1cc(S(=O)(=O)N(C)CCC(=O)O)sc1C`, for which the “% Inhibition” value turned out to be -30% and the Z score is listed as 2.75.

For `CNc1nc(N2C[C@H]3CC[C@@H](C2)N(C)C3=O)nc2c1CCC2`, the “% Inhibition” value was 6% and the Z score is -0.76.

`COc1ccc(CCc2nc(NC(=O)c3nc(C)sc3C)n[nH]2)cc1OC`: the “% Inhibition” value is on record as 71% and the Z score is reported as -9.67.

As for `Cc1n[nH]c(C)c1CCCN(C)C(=O)c1cn2cccnc2n1`, the “% Inhibition” value is recorded as 4% and the Z score is given as -0.72.

With `CNCCc1c(-c2ccccc2)[nH]n(-c2ccccc2)c1=O`, the “% Inhibition” value amounted to 82% and the Z score is -6.33.

Regarding `O=C1c2ccccc2C(=O)N1Cc1nc(-c2cccnc2)no1`, the “% Inhibition” value is recorded as -9% and the Z score was found to be 1.34.

`CCOc1ccc(N2C[C@@H](C(=O)NCCc3ccco3)CC2=O)cc1`: the “% Inhibition” value turned out to be 0% and the Z score is listed as -0.05.

In the case of `COc1ccc(NC(=O)c2sc3nc(C)c(C(=O)Nc4ccc(C)cc4C)c(-c4ccccc4Cl)c3c2N)cc1`, the “% Inhibition” value is recorded as 38% and the Z score came to -3.76.

For `COCC1(CNC(=O)c2ccc(-c3ccncc3C)cc2)CCC1`, the “% Inhibition” value came to 8% and the Z score was -1.

`COc1cc(C(=O)NCC2(C)CCCCCC2)on1`: the “% Inhibition” value stood at -5% and the Z score is reported as 0.52.

As for `NCc1cccc(C(=O)N2CCc3cc4ccc3[C@@H]2c2cccc(c2)OCCCNC(=O)c2cc(ccc2O)O4)c1`, the “% Inhibition” value is given as 86% and the Z score is given as -13.81.

As for `CCOc1ccc(C2c3[nH]c4ccccc4c3C[C@H]3C(=O)N(C4CCCCCCC4)CC(=O)N23)cc1OC` (stereo partly drawn), the “% Inhibition” value came to 12% and the Z score is reported as -1.52.

For `O=C(O)[C@H]1CCN(C(=O)Cn2c(COc3ccccc3)nc3ccccc32)C1`, the “% Inhibition” value was -10% and the Z score was 0.93.

On to `CC(=O)NCCn1ccnc1-c1ccc(F)c(F)c1F`, for which the “% Inhibition” value is listed as -9% and the Z score is recorded as 1.18.

As for `Cc1n[nH]c(C(=O)N2CCCCCC2)c1Br`, the “% Inhibition” value is reported as 3% and the Z score is listed as -0.33.

`CCNc1nc(C)cc(Nc2ccc(NS(=O)(=O)c3c(C)noc3C)cc2)n1`: the “% Inhibition” value amounted to 86% and the Z score was -8.65.
